Laboratory results: PubChem BioAssay AID1851 (National Center for Advancing Translational Sciences (NCATS), 2009)
In all, about 16,000 compounds went through this assay and about 5,700 (36%) were called active. Not shown: some 24% with an inconclusive outcome. This is one part of the list. A number with no mark means an inactive call. The call rests on the fitted dose curve; in most records, active means well fitted curve in the direction sought with a large enough effect; inconclusive means small, poorly fitted or top-dose-only effect, or effect the other way; inactive means no such curve, though single readings can be large or run the other way.

molecular target: Cytochrome P450 1A2 (Homo sapiens) (UniProt P05177); assay: Cytochrome panel assay with activity outcomes; details: recombinant CYP, pro-luciferin dealkylation, luminescence, p450-cyp1a2; series mostly up to 57.1 µM; activity, negative = inhibition: at the top concentration
Sequence (P05177 whole entry, looked up): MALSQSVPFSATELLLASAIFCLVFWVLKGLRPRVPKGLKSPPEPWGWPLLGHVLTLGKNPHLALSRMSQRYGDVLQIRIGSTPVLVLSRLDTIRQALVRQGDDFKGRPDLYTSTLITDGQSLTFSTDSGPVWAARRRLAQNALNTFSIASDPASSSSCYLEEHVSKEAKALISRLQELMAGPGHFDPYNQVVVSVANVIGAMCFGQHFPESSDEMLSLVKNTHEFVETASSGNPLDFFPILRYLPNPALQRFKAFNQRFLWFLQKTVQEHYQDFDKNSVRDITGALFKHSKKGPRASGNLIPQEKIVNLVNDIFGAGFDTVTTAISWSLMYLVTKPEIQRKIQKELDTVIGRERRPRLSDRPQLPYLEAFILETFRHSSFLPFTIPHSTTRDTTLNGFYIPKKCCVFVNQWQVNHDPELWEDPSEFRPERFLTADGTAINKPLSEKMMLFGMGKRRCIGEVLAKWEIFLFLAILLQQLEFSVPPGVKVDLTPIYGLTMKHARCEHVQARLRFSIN
On the % scale 0 is the no-effect control and ±100 the full control effect.

Row | Compound | AC50 | activity, negative = inhibition
1 | Cn1c(=O)c(-c2ccccc2)nc2cncnc21 | 631 nM (active) | 
2 | CC1=C(C(=O)O)N2C(=O)[C@@H](NC(=O)[C@@H](N)C3=CCC=CC3)[C@@H]2SC1 |  | -0.757%
3 | CSC1=N/C(=C\c2ccc3c(c2)OCO3)C(=O)S1 | 1000 nM (active) | 
4 | CS(=O)(=O)Nc1cccc(-c2ccc3ncnc(Nc4ccc(F)cc4)c3c2)c1 | 794 nM (active) | 
5 | C[C@H](O)C(=O)C1=Nc2c(nc(N)[nH]c2=O)NC1 |  | -9.29%
6 | c1cncc(-c2ccc3ncnc(NC4CCNCC4)c3c2)c1 | 12600 nM (active) | 
7 | CC(C)(N=NC(C)(C)C(=N)N)C(=N)N |  | -4.86% [at 11.4 µM]
8 | CCC(=O)Nc1ccccc1C(=O)OCC(=O)c1cccc2ccccc12 | 2510 nM (active) | 
9 | CCCSC1=C(C#N)C(c2cccnc2)C(C(=O)OCC)=C(c2ccccc2)N1 (centres undefined) |  | -21.2%
10 | Cc1cccc(Oc2ncnc3onc(C)c23)c1C | 17800 nM (active) | 
11 | COc1ccc(CCN2C(=O)C(Oc3ccccc3C)C2c2ccc3c(c2)OCO3)cc1OC (centres undefined) |  | -16.5%
12 | C=CCn1c(SCc2ccc3c(c2)OCO3)nc2scc(-c3ccco3)c2c1=O | 2510 nM (active) | 
13 | O=C(OCCNC(=O)c1ccc2ccccc2n1)c1ccc(F)cc1 | 1120 nM (active) | 
14 | Brc1ccc(-c2csc(N3CCC(c4ccccc4)C3)n2)cc1 (centres undefined) | 2510 nM (active) | 
15 | COc1ccc(S(N)(=O)=O)cc1C(=O)NCCCN1CCN(c2ccc(C)cc2)CC1 |  | -4.28%
16 | Cc1ccc(S(=O)(=O)N2CCN(C(=O)c3ccccc3)C2C(C)C)cc1 (centres undefined) |  | -9.28%
17 | C=CCN1CCN(c2nc3ccccc3nc2C#N)CC1 | 100 nM (active) | 
18 | Cc1ccc(N(C(=O)C(F)(F)F)C(C(=O)NC2CCCCC2)c2cccs2)cc1C (centres undefined) |  | 6.29%
19 | Cc1cccc(Nc2ccccc2C(=O)O)c1C | 5010 nM (active) | 
20 | O=c1[nH]n(-c2cccc(Cl)c2)c2ncccc12 | 5010 nM (active) | 

Row | Compound | AC50 | activity, negative = inhibition
21 | CN1CCN(c2ncc3nc(-c4cccc(C#N)c4)c(=O)n(CCC#N)c3n2)CC1 |  | -11.5%
22 | Cc1ccc(OCC(=O)NNC(=O)C2CCN(c3ncccn3)CC2)cc1 |  | 8.55%
23 | Cc1cccc[n+]1CC(=O)Nc1ccc([N+](=O)[O-])cc1Cl |  | -0.914%
24 | CN1CCN(c2ncc3nc(-c4cccc(C#N)c4)c(=O)n(Cc4ccc(F)cc4)c3n2)CC1 |  | -15.5%
25 | O=C(O)C(Cc1cccs1)C(=O)O |  | -2.09% [at 2.29 µM]
26 | COC(=O)[C@@H]1CC[C@H](C)[C@@H](c2ccc(C)cc2)N1C(=O)c1ccc(/C=N\OCC[C@@H]2C=C[C@H](OC(C)=O)[C@H](COC(C)=O)O2)cc1 |  | -3.4% [at 11.4 µM]
27 | Cc1noc(C)c1-c1nc(NCCN2CCOCC2)c2ccccc2n1 | 2510 nM (active) | 
28 | CCC(=O)Nc1ccccc1C(=O)OCC(=O)c1ccccc1 | 5620 nM (active) | 
29 | Cc1cc(C(=O)Nc2ccc(N3CCOCC3)cc2)c2ccccc2n1 | 10000 nM (active) | 
30 | O=C(NNC(=O)c1cc2cc3ccccc3nc2s1)c1cccc(Cl)c1 |  | -25.7%
31 | C[N+](C)(C)CCCSc1nc2ccccc2[nH]1 |  | -15.1% [at 11.4 µM]
32 | CCCCn1c(SCC(=O)N2CCCC2)nc2c1c(=O)n(C)c(=O)n2C |  | -26.1%
33 | CCN(c1nc(N)c(C(=O)N=C(N)N)nc1Cl)C(C)C | 2000 nM (active) | 
34 | CCCOc1ccccc1-c1nc2n[nH]nc2c(=O)[nH]1 | 3980 nM (active) | 
35 | CCOC(=O)CNC(=O)c1cccnc1 | inactive | 
36 | COc1ccc2cc3cc(C(=O)NCc4ccc5c(c4)OCO5)oc3nc2c1 | 316 nM (active) | 
37 | CCCC[C@@H]1C[C@H]1C(NC(=O)c1ccco1)c1ccc(-c2ccccc2)cc1 (some centres undefined) | 5010 nM (active) | 
38 | O=C(O)CCCCCNC(=O)c1ccccc1Br |  | 1.98%
39 | CCCCNC(=O)CSc1nc2ccccc2c(=O)n1CCNC(C)=O |  | -6.64%
40 | O=C(Nc1ccc(C(=O)Nc2ccc(C(=O)Nc3ccc(S(=O)(=O)O)c4cc(S(=O)(=O)O)cc(S(=O)(=O)O)c34)cc2)cc1)Nc1ccc(C(=O)Nc2ccc(C(=O)Nc3ccc(S(=O)(=O)O)c4cc(S(=O)(=O)O)cc(S(=O)(=O)O)c34)cc2)cc1 | 31600 nM (active) | 

Row | Compound | AC50 | activity, negative = inhibition
41 | c1ccc(-c2nc(NCc3cccnc3)c3ccccc3n2)cc1 | 1120 nM (active) | 
42 | O=C(Nc1ccc(Cl)cc1)OCc1cc(-c2ccccc2Cl)on1 | 447 nM (active) | 
43 | Cc1ccc(Oc2ccccc2/C=C2\SC(=O)N(C)C2=O)cc1 | 3160 nM (active) | 
44 | CCOC(=O)CC(NC(=O)c1cccs1)c1ccc(OCC)cc1 (centres undefined) | 12600 nM (active) | 
45 | COc1ccc2oc(-c3ccc(C)c(NC(=O)CSc4ccc(Cl)cc4)c3)nc2c1 | 3160 nM (active) | 
46 | O=C(Nc1ccc(-n2nncc2-c2ccco2)cc1)c1cc2ccccc2oc1=O |  | -14.2%
47 | CCOc1ccc(N/N=C(/C#N)C(N)=O)cc1 | 5010 nM (active) | 
48 | Cc1[nH]c2ccccc2c1C(c1ccccn1)N1CCC(C)CC1 (centres undefined) |  | -17.7%
49 | Cn1c(N/N=C/c2c[nH]c3ccccc23)nc2ccccc21 | 1000 nM (active) | 
50 | O=C(Nc1cccc(F)c1)N1CCCC2(CCN(C(=O)c3ccncc3)CC2)C1 | 12600 nM (active) | 
51 | CC(C)OCCCNC(=O)C1CC(=O)N(C2CCCCCCC2)C1 (centres undefined) |  | -16.6%
52 | S=C(S)N1CCCC1 | 12600 nM (active) | 
53 | O=c1c2ccc([N+](=O)[O-])c3cccc(c32)c2nc3ccccc3n12 | 3550 nM (active) | 
54 | COC(=O)[C@@H](NC(=O)Nc1ccc(C(C)=O)cc1)C(C)C |  | -4.26%
55 | CCCC(=O)Nc1cc(-c2cn3cccnc3n2)ccc1OC | 100 nM (active) | 
56 | CCCCNC(=O)NS(=O)(=O)c1ccc(C(=O)OC(C)C)o1 |  | -8.46%
57 | CCOC(=O)c1cnc(-c2ccccc2)nc1Oc1cccc(Cl)c1 | 2510 nM (active) | 
58 | C=C1C(=O)O[C@@H]2[C@@H]1CC/C(C)=C\CC[C@@]1(C)O[C@H]21 |  | -12%
59 | O=C(O)CONC(=O)c1cc(OCC(F)(F)F)ccc1OCC(F)(F)F |  | -17.8%
